# Experimental data taken from PubChem BioAssay AID1159580 (chemical genetic matrix, 2015).
# Several values for one entry are separate records, joined by “and”; a condition that tells them apart may be missing. Identical values can stand only once. Hit rate of the full screen: of about 5,500 compounds, about 2,000 (36%) were called active. Not shown: some 18% with an inconclusive outcome. The list shows a part of the results. Unmarked numbers belong to inactive results. Rule as the data show it: active = normalized growth mostly below about 0.91 (no sharp cut-off); inconclusive = no clear call, values can overlap the other calls; inactive = mostly above about 0.92.
# Assay: chemical genetic growth profiling, strain panel (AID 1159580);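 also: tested at 20 µM; growth read once vehicle control cultures reached saturation at 30 °C; 1 = growth at the plate median or of vehicle wells; lower values mean less growth of the strain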
# Conditions: growth OD
structure (smiles),measurement,setting,value
O=c1c(O)c(-c2cc(O)c(O)c(O)c2)oc2cc(O)cc(O)c12,normalized growth,"S. cerevisiae deletion strains, locus YAL040C, strain CLN3, stronger effect = lower value",1.07
same,normalized growth,"S. cerevisiae deletion strains, locus YBR021W, strain FUR4, stronger effect = lower value",1.01
same,normalized growth,"S. cerevisiae deletion strains, locus YBR229C, strain ROT2, stronger effect = lower value",1
same,normalized growth,"S. cerevisiae deletion strains, locus YCL029C, strain bik1, stronger effect = lower value",1.02
same,normalized growth,"S. cerevisiae deletion strains, locus YCL061C, strain MRC1 (second series), stronger effect = lower value",0.985
same,normalized growth,"S. cerevisiae deletion strains, locus YDL035C, strain GPR1, stronger effect = lower value",0.972
same,normalized growth,"S. cerevisiae deletion strains, locus YDL074C, strain BRE1, stronger effect = lower value",1.01
same,normalized growth,"S. cerevisiae deletion strains, locus YDL101C, strain DUN1, stronger effect = lower value",1.03
same,normalized growth,"S. cerevisiae deletion strains, locus YDL185W, strain tfp1, stronger effect = lower value",1.02
same,normalized growth,"S. cerevisiae deletion strains, locus YDL192W, strain arf1, stronger effect = lower value",1.02
same,normalized growth,"S. cerevisiae deletion strains, locus YDR101C, strain arx1, stronger effect = lower value",1
same,normalized growth,"S. cerevisiae deletion strains, locus YDR150W, strain NUM1, stronger effect = lower value",1.02
same,normalized growth,"S. cerevisiae deletion strains, locus YDR162C, strain NBP2, stronger effect = lower value",0.963
same,normalized growth,"S. cerevisiae deletion strains, locus YDR318W, strain mcm21, stronger effect = lower value",1.01
same,normalized growth,"S. cerevisiae deletion strains, locus YDR363W, strain ESC2, stronger effect = lower value",1.03
same,normalized growth,"S. cerevisiae deletion strains, locus YDR388W, stronger effect = lower value",1.02
same,normalized growth,"S. cerevisiae deletion strains, locus YDR502C, strain sam2, stronger effect = lower value",1
same,normalized growth,"S. cerevisiae deletion strains, locus YEL061C, strain CIN8, stronger effect = lower value",1
same,normalized growth,"S. cerevisiae deletion strains, locus YER002W, strain NOP16, stronger effect = lower value",1
same,normalized growth,"S. cerevisiae deletion strains, locus YER110C, stronger effect = lower value",1.03
same,normalized growth,"S. cerevisiae deletion strains, locus YER155C, strain BEM2, stronger effect = lower value",0.999
same,normalized growth,"S. cerevisiae deletion strains, locus YER167W, strain BCK2, stronger effect = lower value",0.997
same,normalized growth,"S. cerevisiae deletion strains, locus YGL078C, strain dbp3, stronger effect = lower value",1
same,normalized growth,"S. cerevisiae deletion strains, locus YGL086W, strain mad1, stronger effect = lower value",1
same,normalized growth,"S. cerevisiae deletion strains, locus YGL248W, strain PDE1, stronger effect = lower value",1.03
same,normalized growth,"S. cerevisiae deletion strains, locus YGR078C, strain PAC10, stronger effect = lower value",0.959
same,normalized growth,"S. cerevisiae deletion strains, locus YGR135W, strain pre9, stronger effect = lower value",0.998
same,normalized growth,"S. cerevisiae deletion strains, locus YGR229C, strain SMI1, stronger effect = lower value",0.416 (active)
same,normalized growth,"S. cerevisiae deletion strains, locus YGR252W, strain gcn5, stronger effect = lower value",1
same,normalized growth,"S. cerevisiae deletion strains, locus YHR030C, strain SLT2, stronger effect = lower value",1.01
same,normalized growth,"S. cerevisiae deletion strains, locus YHR079C, strain IRE1 (second series), stronger effect = lower value",1.01
same,normalized growth,"S. cerevisiae deletion strains, locus YHR094C, strain hxt1, stronger effect = lower value",1.03
same,normalized growth,"S. cerevisiae deletion strains, locus YHR129C, strain ARP1, stronger effect = lower value",1.02
same,normalized growth,"S. cerevisiae deletion strains, locus YHR200W, strain rpn10, stronger effect = lower value",1.02
same,normalized growth,"S. cerevisiae deletion strains, locus YIL066C, strain RNR3, stronger effect = lower value",0.976
same,normalized growth,"S. cerevisiae deletion strains, locus YIL073C, strain SPO22, stronger effect = lower value",1.03
same,normalized growth,"S. cerevisiae deletion strains, locus YIL125W, strain kgd1, stronger effect = lower value",1.02
same,normalized growth,"S. cerevisiae deletion strains, locus YIR030C, strain dcg1, stronger effect = lower value",1
same,normalized growth,"S. cerevisiae deletion strains, locus YJL095W, strain BCK1, stronger effect = lower value",1.05
same,normalized growth,"S. cerevisiae deletion strains, locus YJL134W, strain LCB3, stronger effect = lower value",1
same,normalized growth,"S. cerevisiae deletion strains, locus YJL168C, strain set2, stronger effect = lower value",1.01
same,normalized growth,"S. cerevisiae deletion strains, locus YJL187C, strain SWE1 (second series), stronger effect = lower value",1.05
same,normalized growth,"S. cerevisiae deletion strains, locus YJR043C, strain POL32, stronger effect = lower value",0.965
same,normalized growth,"S. cerevisiae deletion strains, locus YJR075W, strain HOC1, stronger effect = lower value",0.993
same,normalized growth,"S. cerevisiae deletion strains, locus YKL009W, strain mrt4, stronger effect = lower value",0.996
same,normalized growth,"S. cerevisiae deletion strains, locus YKL068W, stronger effect = lower value",1.01
same,normalized growth,"S. cerevisiae deletion strains, locus YKL085W, strain MDH1 (second series), stronger effect = lower value",1
same,normalized growth,"S. cerevisiae deletion strains, locus YKL085W, strain MDH1, stronger effect = lower value",1
same,normalized growth,"S. cerevisiae deletion strains, locus YKL190W, strain CNB1, stronger effect = lower value",1.01
same,normalized growth,"S. cerevisiae deletion strains, locus YKR001C, strain vps1, stronger effect = lower value",1.01
same,normalized growth,"S. cerevisiae deletion strains, locus YLR039C, strain RIC1, stronger effect = lower value",1
same,normalized growth,"S. cerevisiae deletion strains, locus YLR058C, strain SHM2, stronger effect = lower value",1.01
same,normalized growth,"S. cerevisiae deletion strains, locus YLR102C, strain apc9, stronger effect = lower value",1.02
same,normalized growth,"S. cerevisiae deletion strains, locus YLR262C, strain YPT6, stronger effect = lower value",0.997
same,normalized growth,"S. cerevisiae deletion strains, locus YLR268W, strain sec22, stronger effect = lower value",1.03
same,normalized growth,"S. cerevisiae deletion strains, locus YLR330W, strain CHS5, stronger effect = lower value",1.01
same,normalized growth,"S. cerevisiae deletion strains, locus YLR342W, strain FKS1 (second series), stronger effect = lower value",1.04
same,normalized growth,"S. cerevisiae deletion strains, locus YLR371W, strain rom2, stronger effect = lower value",1.01
same,normalized growth,"S. cerevisiae deletion strains, locus YLR418C, strain cdc73, stronger effect = lower value",0.981
same,normalized growth,"S. cerevisiae deletion strains, locus YML016C, strain PPZ1, stronger effect = lower value",1
same,normalized growth,"S. cerevisiae deletion strains, locus YML032C, strain rad52, stronger effect = lower value",1
same,normalized growth,"S. cerevisiae deletion strains, locus YML124C, strain tub3, stronger effect = lower value",1.01
same,normalized growth,"S. cerevisiae deletion strains, locus YMR078C, strain ctf18, stronger effect = lower value",1.01
same,normalized growth,"S. cerevisiae deletion strains, locus YMR223W, strain ubp8, stronger effect = lower value",1
same,normalized growth,"S. cerevisiae deletion strains, locus YMR263W, strain SAP30, stronger effect = lower value",1.05
same,normalized growth,"S. cerevisiae deletion strains, locus YMR307W, strain GAS1, stronger effect = lower value",0.969 and 0.876
same,normalized growth,"S. cerevisiae deletion strains, locus YNL067W, strain RPL9B, stronger effect = lower value",1.06
same,normalized growth,"S. cerevisiae deletion strains, locus YNL175C, strain NOP13, stronger effect = lower value",0.999
same,normalized growth,"S. cerevisiae deletion strains, locus YNL197C, strain WHI3, stronger effect = lower value",0.997
same,normalized growth,"S. cerevisiae deletion strains, locus YNL224C, strain SQS1, stronger effect = lower value",0.967
same,normalized growth,"S. cerevisiae deletion strains, locus YNL233W, strain BNI4, stronger effect = lower value",1.05
same,normalized growth,"S. cerevisiae deletion strains, locus YNL250W, strain rad50, stronger effect = lower value",1.02
same,normalized growth,"S. cerevisiae deletion strains, locus YNL271C, strain bni1, stronger effect = lower value",1.01
same,normalized growth,"S. cerevisiae deletion strains, locus YNL298W, strain CLA4, stronger effect = lower value",1.02
same,normalized growth,"S. cerevisiae deletion strains, locus YNL307C, strain MCK1, stronger effect = lower value",1.02
same,normalized growth,"S. cerevisiae deletion strains, locus YNL322C, strain KRE1, stronger effect = lower value",0.898 (active)
same,normalized growth,"S. cerevisiae deletion strains, locus YNR052C, strain pop2, stronger effect = lower value",1
same,normalized growth,"S. cerevisiae deletion strains, locus YOL006C, strain TOP1, stronger effect = lower value",1.08
same,normalized growth,"S. cerevisiae deletion strains, locus YOL012C, strain htz1",0.839
same,normalized growth,"S. cerevisiae deletion strains, locus YOL147C, strain pex11, stronger effect = lower value",1.02
same,normalized growth,"S. cerevisiae deletion strains, locus YOR061W, strain CKA2, stronger effect = lower value",0.99
same,normalized growth,"S. cerevisiae deletion strains, locus YOR069W, strain VPS5, stronger effect = lower value",1.01
same,normalized growth,"S. cerevisiae deletion strains, locus YOR083W, strain WHI5 (second series), stronger effect = lower value",0.957
same,normalized growth,"S. cerevisiae deletion strains, locus YOR136W, strain idh2, stronger effect = lower value",1.03
same,normalized growth,"S. cerevisiae deletion strains, locus YOR144C, strain elg1, stronger effect = lower value",1.01
same,normalized growth,"S. cerevisiae deletion strains, locus YOR184W, strain ser1, stronger effect = lower value",1
same,normalized growth,"S. cerevisiae deletion strains, locus YOR316C, strain cot1, stronger effect = lower value",1.02
same,normalized growth,"S. cerevisiae deletion strains, locus YPL055C, strain LGE1, stronger effect = lower value",1.01
same,normalized growth,"S. cerevisiae deletion strains, locus YPL241C, strain CIN2, stronger effect = lower value",0.995
same,normalized growth,"S. cerevisiae deletion strains, locus YPR119W, strain clb2, stronger effect = lower value",1.01
same,normalized growth,"S. cerevisiae deletion strains, locus YPR141C, strain kar3, stronger effect = lower value",1.01
same,normalized growth,"S. cerevisiae deletion strains, locus YPR163C, strain tif3, stronger effect = lower value",1.01
same,normalized growth,"S. cerevisiae deletion strains, locus YPR167C, strain met16, stronger effect = lower value",1.01
same,normalized growth,"S. cerevisiae deletion strains, strain wtn01, stronger effect = lower value",1.02
same,normalized growth,"S. cerevisiae strains, strain wild type, stronger effect = lower value",1.01
